From PubChem BioAssay (NCI) come the findings set out here.

Each structure is given as a SMILES string. This is part of a sample that, as a whole, favours compounds with a hit. Of some 83,000 tested, about 20% had one in any assay.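 Growth was measured after 48 h exposure to one concentration of compound in 96-well plates. Values under 10 count as active.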 Unmarked numbers belong to inactive results. Calls of active or inactive are those of the source.

In this experiment the test system is MDA-MB-468 breast. The experiment can be described thus: NCI-60 one-dose screen, 48 h (100 = growth as untreated, 0 = no growth, -100 = all killed). Conditions: 10 µM unless noted.
For `O=C(Nc1cccnc1Nc1ccc(Cl)cc1)c1cn(Cc2ccc(F)cc2)nn1`, the growth was 99.5%.

`O=CN1N=C(c2ccc(Cl)cc2)CC1c1cccc(Nc2ccnc3cc(Cl)ccc23)c1` (centres undefined): the growth is -0.854% (active).

Consider `Nc1c(C(=O)Nc2cccc(C(F)(F)F)c2)sc2nc3c(cc12)CCCCC3`, for which the growth was -9.93% (active).

In the case of `COc1ccc(CN2C(=O)/C(=C\c3cc(OC)c(OC)c(OC)c3)c3ccccc32)cc1`, the growth is 5.64% (active).

Take `OC(CBr)c1ccnc2ccccc12` (centres undefined): the growth was 100%.

For the molecule `O=C1Nc2ccc(Cl)cc2/C1=N/N=C/c1c[nH]c2ccccc12`, the growth was 98.7%.

Take `C=C1C(=O)O[C@H]2[C@H]1CC/C(COC(=O)NCc1cn(C)c3ccccc13)=C\CC[C@@]1(C)O[C@@H]21`: the growth is -38.4% (active).

Turning to `N=C(N)c1ccc(-c2ccc(-c3ccc(Cl)cc3Cl)s2)cc1`, the growth was -57.1% (active).

As to `C=C1CC2(OC1=O)C(=O)N(CCCN1C(=O)C3(CC(=C)C(=O)O3)c3ccccc31)c1ccccc12` (centres undefined), the growth is -34% (active).

As to `Cc1cccc(NC(=O)N/C(N)=N/c2nc3ccccc3s2)c1`, the growth is 17.8%.

In the case of `COc1cccc(/C=C2\COc3ccc(O)c(O)c3C2=O)c1OC`, the growth is -19.2% (active).

Turning to `CCOC(=O)C1=C(c2ccccc2)N=C2N(c3ccccc3)N=C(C(C)=O)N2C1c1ccc(F)cc1` (centres undefined), the growth is 93.2%.

Consider `COc1ccc(C(=O)/C=C/c2c(C(F)(F)F)nc3ccccn23)cc1OC`, for which the growth is -59.9% (active).

Regarding `NS(=O)(=O)c1cccc(Nc2nc(SCC(=O)c3ccc(Cl)cc3)nc3c2CCC3)c1`, the growth is 79.8%.
